Screening results deposited in PubChem by National Center for Advancing Translational Sciences (NCATS).
Compounds with a hit are over-represented: about 9.2% of the library has one in this group of screens.
Rab9 prom act = Rab9 promoter activation | Huh7 Rab9 promoter-luciferase reporter, luminescence, 24 h | Potency, µM (titrated, usually from 9.22 µM), inactives show at the highest dose activation, negative = inhibition, most hits filed as activators | 320,000 tested, 2.8% active; also: % of control where 0% means no effect; nearly all actives have a fitted effect of over 60% in size
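Luminescence read-out: Huh7 cells stably expressing Rab9-luciferase, treated 24 h with compound at 37 °C, then lysed with luciferase reagent for 10 min at ambient before reading.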
ELG1 repair inh = ELG1-dependent DNA repair inhibition. 330,000 tested, 2.3% active. HEK293T ELG1-luciferase reporter, luminescence, 16 h; DNA damage induced by 5-fluorouridine. Potency, µM (highest dose often 46.1 µM), for the others: top-dose activity change, negative = inhibition, most hits filed as inhibitors. AID 504467; also: % is scaled to controls: 0 for no effect and ±100 for the full control effect; nearly all actives have a fitted effect of over 55% in size
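Reporter activity after DNA damage by 5-fluorouridine is monitored. Compound-treated cells incubate 16 hr at 37 °C, then ONE-Glo is added for 30 min before luminescence reading.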
ELG1 genotoxic = genotoxicity induction in ELG1-luciferase HEK293T cells; HEK293T ELG1-luciferase reporter, luminescence, 16 h; Potency, µM (highest dose often 46 µM), without a hit: at the top dose activity change, positive = activation, actives largely listed as activators; 330,000 tested, 1.3% active; AID 504466; also: % of control where 0% means no effect; nearly all actives have a fitted effect of over 60% in size
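Reporter readout depends on ELG1 protein level, which increases with genetic stress. After 16 hr compound exposure at 37 °C, luciferase activity was quantified using ONE-Glo.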
NPC1 promoter act = activates the NPC1 promoter; Potency, µM (highest dose often 9.22 µM), without a hit: top-dose activation, most hits filed as activators; AID 485313; Huh7 NPC1 promoter luciferase reporter, 24 h; 320,000 tested, 2.4% active; also: % of control where 0% means no effect; nearly all actives have a fitted effect of over 60% in size
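In 1536-well qHTS, Huh7 cells harboring an NPC1 promoter–luciferase construct received compound for 24 h; activation was quantified by luminescence following luciferase reagent addition.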
SMN2 splice enh = SMN2 splice variant enhancement; HEK293 SMN2-luciferase splicing reporter, luminescence, 30-36 h; Potency, µM (series often up to 46.1 µM), inactives show top-dose activity change, positive = activation, usual class: activators; 210,000 tested, 2.8% active; AID 1458; also: % of control where 0% means no effect; nearly all actives have a fitted effect of over 55% in size
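HEK293 cells carry an SMN2 […]–luciferase reporter in which exon 7 inclusion puts luciferase in frame. Cells were plated 10-12 h before compound addition, then incubated 30-36 h at 37C. ONE-Glo luminescence was read; sodium butyrate at 4.5 mM final served as control.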
FLuc counter = inhibits or activates purified firefly luciferase, miR-21 counter-screen | P08659 | purified FLuc, Km substrates, luminescence inhibition | Potency, µM (titrated, usually from 57.5 µM), for inactives: top-dose activity change, negative = inhibition, usual class: inhibitors | 360,000 tested, 6.9% active | AID 588342;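 also: plate controls were vehicle for no effect and reference inhibitor for full effect; nearly all actives have a fitted effect of over 55% in size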
Target sequence (P08659 whole entry, looked up): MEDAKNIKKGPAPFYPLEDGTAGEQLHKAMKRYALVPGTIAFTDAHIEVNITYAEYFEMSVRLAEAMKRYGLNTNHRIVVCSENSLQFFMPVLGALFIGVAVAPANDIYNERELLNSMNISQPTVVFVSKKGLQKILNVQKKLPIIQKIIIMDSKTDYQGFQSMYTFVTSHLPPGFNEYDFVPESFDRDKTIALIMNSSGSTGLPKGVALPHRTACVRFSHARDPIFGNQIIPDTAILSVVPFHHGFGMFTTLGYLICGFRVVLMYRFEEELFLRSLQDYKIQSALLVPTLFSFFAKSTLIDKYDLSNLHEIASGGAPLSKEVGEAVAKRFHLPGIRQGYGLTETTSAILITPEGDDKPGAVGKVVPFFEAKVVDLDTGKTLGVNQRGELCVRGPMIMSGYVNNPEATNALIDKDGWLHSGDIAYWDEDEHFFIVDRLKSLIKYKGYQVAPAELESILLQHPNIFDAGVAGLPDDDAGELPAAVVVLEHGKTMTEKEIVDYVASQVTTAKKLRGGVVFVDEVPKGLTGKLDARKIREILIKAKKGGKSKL
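Biochemical qHTS of compounds, final roughly 60 µM downward over six points, against 10 nM purified firefly luciferase using Km concentrations of substrates (10 uM D-luciferin, 10 uM ATP) in Tris acetate pH 7.5 buffer; luminescence output.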
The depositor's hits bear a star; ! = repeats disagree. Calls follow the shape of the dose curve; as a rule, active = well fitted curve in the direction sought with a large enough effect; inconclusive = small, poorly fitted or top-dose-only effect, or another doubt; inactive = no such curve, though single readings can be large; an effect the other way counts as inactive or inconclusive. Potency is read from the fitted curve at half-maximal effect.

How did Cc1ccc(NS(=O)(=O)c2ccc3[nH]c(=O)sc3c2)cc1 do in these assays?
Rab9 prom act: -6%; ELG1 repair inh: -27%; ELG1 genotoxic: -3%; NPC1 promoter act: 2%; SMN2 splice enh: -21%; FLuc counter: -19%

What do the screens show for `CCn1nnnc1SCC(=O)Nc1nc2ccc(OC)cc2s1`?
Rab9 prom act: 20%; ELG1 repair inh: inconclusive; ELG1 genotoxic: 2%; NPC1 promoter act: 23%; SMN2 splice enh: 20%; FLuc counter: 12µM*

What do the screens show for `CCCCOc1ccc(-n2nc(C)cc2C)nn1`?
Rab9 prom act: inconclusive; ELG1 repair inh: inconclusive; ELG1 genotoxic: 18%; NPC1 promoter act: inconclusive; SMN2 splice enh: -13%; FLuc counter: 17µM*

Results for CCOC(=O)c1c(C)[nH]c(C(=O)COC(=O)C2(C)CC2(Cl)Cl)c1C (stereo not drawn) ?
Rab9 prom act: 3.2µM*; ELG1 repair inh: -19%; ELG1 genotoxic: inconclusive; NPC1 promoter act: inconclusive; SMN2 splice enh: -8%; FLuc counter: 13µM*

Results for Cn1c2ccccc2c2c(C(=O)N3CCN(c4cccc(Cl)c4)CC3)cn(C3CCCCC3)c(=O)c21 ?
SMN2 splice enh: -3%; FLuc counter: -2%

Results for CCN(CC)S(=O)(=O)c1ccc2c(c1)nc(CCC(=O)Nc1ccc(N3CCOCC3)cc1)n2C ?
Rab9 prom act: 1%; ELG1 repair inh: -7%; ELG1 genotoxic: -1%; NPC1 promoter act: 0%; SMN2 splice enh: 9%; FLuc counter: 17µM*

What do the screens show for `COc1ccc(C2CC(c3ccc(Cl)cc3)=NN2C(C)=O)cc1` (stereo not drawn)?
Rab9 prom act: inconclusive; ELG1 repair inh: inconclusive; ELG1 genotoxic: 15%; NPC1 promoter act: inconclusive; FLuc counter: 24µM*

How did O=C(Cc1ccc(Br)cc1)N1CCCCCC1 do in these assays?
Rab9 prom act: 19%; ELG1 repair inh: inconclusive; ELG1 genotoxic: 21µM*; NPC1 promoter act: inconclusive; SMN2 splice enh: 10µM*; FLuc counter: inconclusive

How did O=C(NCc1ccccc1)NCc1cccs1 do in these assays?
Rab9 prom act: 28%; ELG1 repair inh: inconclusive; ELG1 genotoxic: 14%; NPC1 promoter act: 10%; FLuc counter: inconclusive

What do the screens show for `COc1cc(/C=C2/SC(=O)NC2=O)ccc1OC(=O)c1ccco1`?
Rab9 prom act: 9%; ELG1 repair inh: -2%; ELG1 genotoxic: 7%; NPC1 promoter act: 0%; FLuc counter: 17µM*

What do the screens show for `O=C(NC1CCCCC1)c1n[nH]c2c1CCCCC2`?
Rab9 prom act: 0.089µM*; ELG1 repair inh: inconclusive; ELG1 genotoxic: inconclusive; NPC1 promoter act: inconclusive; FLuc counter: 0.38µM*

What do the screens show for `COc1ccc(C(=O)n2cc(C(=O)c3cc(C)ccc3O)cn2)cc1OC`?
Rab9 prom act: -1%; ELG1 repair inh: 23µM*; ELG1 genotoxic: -3%; NPC1 promoter act: 2%; SMN2 splice enh: -4%; FLuc counter: -3%

Results for COc1ccc(COC2OC[C@]3(C)[C@H]4C5=C(CN3C(=O)OC(C)(C)C)[C@H](C)C(CO)C(CO)C5CC[C@@H]24)cc1 (stereo partly drawn) ?
SMN2 splice enh: -4%

How did CCOC(=O)c1c(S(=O)(=O)NCC2CCN(CCc3cccs3)CC2)c(C)n(C)c1C do in these assays?
Rab9 prom act: -6%; ELG1 repair inh: 5%; ELG1 genotoxic: 5%; NPC1 promoter act: -2%; FLuc counter: 0%

Results for NC(=O)COc1ccc(NC(=O)OCc2ccccc2)cc1 ?
Rab9 prom act: 17%; ELG1 repair inh: inconclusive; ELG1 genotoxic: inconclusive; NPC1 promoter act: 20%; SMN2 splice enh: 21%; FLuc counter: 12µM*

What do the screens show for `Cc1cc(=O)oc2cc(NC(=O)c3ccccc3OC(F)F)ccc12`?
Rab9 prom act: 3.2µM*; ELG1 repair inh: inconclusive; ELG1 genotoxic: inconclusive; NPC1 promoter act: 4µM*; FLuc counter: inconclusive

What do the screens show for `CCCC(=O)C1=C(c2cccc(OC)c2)N(C(=O)CCC)n2c(C)nnc2S1`?
FLuc counter: 2%

What do the screens show for `COc1ccc(NC(=O)c2ccc(OC)c(S(=O)(=O)N3CCCCC3C)c2)cn1` (stereo not drawn)?
Rab9 prom act: -6%; ELG1 repair inh: -19%; ELG1 genotoxic: 0%; NPC1 promoter act: 0%; FLuc counter: 0%

What do the screens show for `CCn1cc(Cl)c(C(=O)Nc2cccc(CN3CCOCC3)c2)n1`?
Rab9 prom act: 19%; ELG1 repair inh: 13%; ELG1 genotoxic: 0%; NPC1 promoter act: 24%; FLuc counter: -1%

What do the screens show for `COc1ccc(OCc2nc(-c3ccc(OC)c(OC)c3)no2)cc1`?
SMN2 splice enh: -14%; FLuc counter: -16%

What do the screens show for `CCOC(=O)c1[nH]c2ccc(C)cc2c1N`?
Rab9 prom act: 2.5µM*; ELG1 repair inh: inconclusive; ELG1 genotoxic: inconclusive; NPC1 promoter act: 2.2µM*; SMN2 splice enh: 11µM*; FLuc counter: 5.4µM*

Results for CCCN(c1ccc(C(C)C)cc1)S(=O)(=O)c1ccc2c(c1)CCN2C(=O)CC ?
SMN2 splice enh: 5%; FLuc counter: -2%

Results for CCOC(=O)CN1C(=O)S/C(=C\c2ccc3c(c2)OCO3)C1=O ?
Rab9 prom act: -4%; ELG1 repair inh: 25%; ELG1 genotoxic: 11%; NPC1 promoter act: 5%; FLuc counter: 21µM*

Results for S=C(c1ccc(-c2ccc(Br)cc2)o1)N1CCOCC1 ?
Rab9 prom act: 2µM*; ELG1 repair inh: inconclusive; ELG1 genotoxic: inconclusive; NPC1 promoter act: 3.5µM*; FLuc counter: 3µM*

How did CCC(=O)N1c2ccccc2C(N(C(=O)CC)c2ccccc2)CC1C (stereo not drawn) do in these assays?
Rab9 prom act: -2%; ELG1 repair inh: inconclusive; ELG1 genotoxic: 23µM*; NPC1 promoter act: -1%; FLuc counter: -2%

How did Cc1csc(SCC(=O)c2c(N)n(CC(C)C)c(=O)n(C)c2=O)n1 do in these assays?
Rab9 prom act: -18%; ELG1 repair inh: 18µM*; ELG1 genotoxic: -11%; NPC1 promoter act: 1%; SMN2 splice enh: -60%; FLuc counter: -4%

How did COc1ccc(-c2ncc3ccccn23)cc1 do in these assays?
Rab9 prom act: inconclusive; ELG1 repair inh: inconclusive; ELG1 genotoxic: 11%; NPC1 promoter act: 5%; SMN2 splice enh: inconclusive; FLuc counter: inconclusive

Results for CCOC(=O)C1CCCN(C(=O)c2ccccc2NC(=O)C2=C(C)OCCS2)C1 (stereo not drawn) ?
Rab9 prom act: 10%; ELG1 repair inh: 23%; ELG1 genotoxic: 0%; NPC1 promoter act: -4%; FLuc counter: 2%

Results for CCOc1ccc(-c2nc(CCl)cs2)cc1 ?
Rab9 prom act: 2.2µM*; ELG1 repair inh: inconclusive; ELG1 genotoxic: inconclusive; NPC1 promoter act: inconclusive; SMN2 splice enh: inconclusive; FLuc counter: 3µM*
